Assay results taken from PubChem BioAssay (NCI).
This is part of a sample that, as a whole, favours compounds with a hit. Of some 79,000 tested, about 15% had one in any assay. No stated cut-off is given here; in the data, active means growth inhibition above about 70%; inactive means the rest.

Tests used:
[1] = NCI Yeast Anticancer Drug Screen. Data for the rad50 strain (AID 155);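 further: 0% = growth of vehicle-only cultures of the same strain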; conditions: S. cerevisiae rad50 strain growth inhibition; at 50.0 µM; hits give high values
Summary of the method: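 Growth of the mutant yeast was measured after compound exposure and referenced to vehicle-treated cultures.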

[2] = NCI Yeast Anticancer Drug Screen. Data for the mec2-1 strain (AID 157); conditions: S. cerevisiae mec2-1 strain, at 50.0 µM, hits give high values
Summary of the method: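 Test agents were screened against the mec2-1 yeast strain, with defined DNA repair or cell cycle alteration. Growth was scored as inhibition against vehicle-only controls.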

[3] = NCI Yeast Anticancer Drug Screen. Data for the sgs1 mgt1 strain (AID 161);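 further: 0% = growth of cultures given vehicle only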; conditions: S. cerevisiae sgs1 mgt1 strain, at 50.0 µM, hits give high values
Summary of the method: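 Test agents were incubated with a DNA-repair-mutant yeast strain. Growth was then read and compared against vehicle-treated controls.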

[4] = NCI Yeast Anticancer Drug Screen. Data for the cln2 rad14 strain (AID 165);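 further: 0% = growth equal to vehicle treated cultures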; conditions: S. cerevisiae cln2 rad14 strain, at 50.0 µM, hits give high values
Summary of the method: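 Growth of compound-exposed yeast (cln2 rad14 genotype) measured and expressed as inhibition relative to vehicle.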

[5] = NCI Yeast Anticancer Drug Screen. Data for the bub3 strain (AID 167); conditions: S. cerevisiae bub3 mutant strain, at 50.0 µM, hits give high values
Summary of the method: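 Whole-cell yeast assay. The mutant strain was incubated with compounds, and growth inhibition was determined by comparison with vehicle-treated cells.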

[6] = NCI Yeast Anticancer Drug Screen. Data for the mlh1 rad18 strain (AID 175); conditions: S. cerevisiae mlh1 rad18 strain growth inhibition; at 50.0 µM; hits give high values
Summary of the method: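 In this whole-cell yeast screen, a strain with altered DNA damage repair is challenged with compound, and its growth is measured against matched vehicle-treated controls.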

Measured: growth inhibition

OCC1CSCC1CO (stereo unspecified)
inactive: [1] 8.6% | [2] 12.8% | [3] -4.7% | [4] 15.3% | [5] 11.7% | [6] 3.5%

c1ccc(-c2nc3ccccc3n2CCc2ccncc2)nc1
inactive: [1] 11% | [2] 10.4% | [3] 14% | [4] -14% | [5] 3.2% | [6] 20.9%

N=C(N)SC1CC2CC1C1C=CCC21 (stereo unspecified)
inactive: [1] 6.65% | [2] -6.6% | [3] 16.4% | [4] -19.1% | [5] 9.05% | [6] 16.2%

Nc1cccc(CNC(=O)COc2ccc(Cl)cc2C(=O)O)c1
inactive: [1] -0.9% | [2] 14% | [3] -2.7% | [4] -7.6% | [5] 18.4% | [6] 10.4%

c1ccc2c(c1)c1c(n2CCOCCN2CCCC2)CCCC1
inactive: [1] 21.6% | [2] 2.6% | [3] 2.45% | [4] 27% | [5] 0% | [6] -55.8%

N=c1c2ccccc2nc2oc3ccccc3n12
inactive: [1] 48.8% | [2] 12% | [3] 7.7% | [4] 13.2% | [5] 24.9% | [6] 6.5%

C=CCCC(=O)CC(=O)OCC
inactive: [1] -25.1% | [2] -22.7% | [3] -10.7% | [4] 10.3% | [5] -8% | [6] 6.15%

O=C(CN1CCN(c2ccccc2)CC1)N1CCc2c([nH]c3ccccc23)C1c1cccnc1 (stereo unspecified)
inactive: [1] 2.45% | [2] -19.8% | [3] -19.6% | [4] 28.6% | [5] 4.35% | [6] -21.6%

CCOC(=O)C(C#N)S(C)(=O)=O (stereo unspecified)
inactive: [1] 4.55% | [2] -6.55% | [3] 1.9% | [4] -35.3% | [5] -12.1% | [6] -1.6%

O=C(O)c1ccc(C2CCCCC2O)cc1 (stereo unspecified)
inactive: [1] 2.05% | [2] 6.15% | [3] -9.2% | [4] -14.6% | [5] -2% | [6] 0.3%

NC(=O)c1ncn(C2OC(CO)C(O)C2O)c1NC=O (stereo unspecified)
inactive: [1] 1.95% | [2] -3.9% | [3] -2.25% | [4] 7.6% | [5] 9.85% | [6] 17.9%

O=c1cc[nH]c2cc(C(F)(F)F)ccc12
inactive: [1] -26.4% | [2] -39% | [3] -16.7% | [4] 10.1% | [5] -25.9% | [6] -34%

CC(C)OC(CCCl)c1ccc(Cl)cc1 (stereo unspecified)
inactive: [1] -7% | [2] -9.2% | [3] -22.1% | [4] 7.2% | [5] -37.6% | [6] -2.25%

CC(C)/C=N/N=C/C(C)C
inactive: [1] -15.8% | [2] 9.7% | [3] -16.6% | [4] 15.3% | [5] -13.6% | [6] -12.8%

COC(=O)C1C(=O)c2ccccc2C(C)C1c1ccccc1C (stereo unspecified)
inactive: [1] 5% | [2] 41.4% | [3] 26.2% | [4] 4.15% | [5] 55.8% | [6] 27.6%

COc1cccc(CC2C(=O)N=C(NC(C)=O)N2C)c1OC(C)=O (stereo unspecified)
inactive: [1] -35% | [2] -7.4% | [3] -23.6% | [4] -11.7% | [5] -5.65% | [6] -31.2%

Cc1csc2c1-n1cccc1C2=O
inactive: [1] 5.5% | [2] 1% | [3] -17.8% | [4] 12.2% | [5] -19.4% | [6] 24.3%

CC(=O)N1Cc2c(cc(C)[nH]c2=O)C1=O
inactive: [1] 9% | [2] 10.5% | [3] 6.45% | [4] 10.7% | [5] 1.05% | [6] 7.65%

CC(C)(C)/C=C/N1N=NC(c2ccccc2)(c2ccccc2)C1=O
inactive: [1] 32.6% | [2] 19% | [3] 23.1% | [4] -13.2% | [5] 22.1% | [6] 26.7%

CCO/C(O)=C(/C#N)C(=O)NC1=NCCCCC1
inactive: [1] 6.15% | [2] 8.25% | [3] 4.75% | [4] -43% | [5] 4.65% | [6] 16.4%

CCOC1(c2ccccc2)c2ccccc2C(C)(C)c2ccccc21
inactive: [1] 0.8% | [2] 12.3% | [3] 42% | [4] 4.2% | [5] 14.9% | [6] -5.2%
